Compound activity as filed in PubChem.
Hits are enriched below; roughly 9.4% of the tested compounds scored in any of these assays.
HPGD block – qHTS Assay for Inhibitors of HPGD (15-Hydroxyprostaglandin Dehydrogenase); 15-hydroxyprostaglandin dehydrogenase [NAD(+)] (Homo sapiens), P15428; purified HPGD, NADH fluorescence kinetic, PGE2 substrate; Potency, µM, for the others: at the highest dose activity change, negative = inhibition, hits mostly inhibitors; hit rate 4.3% among 150,000; active = well fitted inhibition curve with a large enough effect, not every such curve was filed as active; inconclusive = small, poorly fitted or top-dose-only effect, or another doubt; inactive = no such curve, though single readings can be large or run the other way; note: potency is the fitted concentration of half-maximal effect; % is set by controls: 0 for no effect and ±100 for the full control effect
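20 nM HPGD preincubated 15 min at room temperature with compound in 50 mM Tris-HCl pH 8, 0.01% Tween 20. Started with 1 mM NAD+ and 30 uM prostaglandin E2; NADH fluorescence (360/450 nm) read 5 times over 30-s intervals, last minus first.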
HttQ103 aggreg – qHTS Multiplex Assay to Identify Dual Action Probes in a Cell Model of Huntington: Aggregate Formation (GFP). hit rate 1.1% among 220,000. PC12 HttQ103-GFP aggregates, Acumen cytometry, 40 h. Potency, µM (doses to about 46.1 µM), for inactives: at the top dose activity change, negative = inhibition, hits mostly inhibitors; note: potency is the fitted concentration of half-maximal effect; % is set by controls: 0 for no effect and ±100 for the full control effect; nearly all actives have a fitted effect of over 60% in size
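Inducible Q103 Huntingtin exon 1–GFP PC12 line, 1500 cells/well in phenol red free DMEM with 5% equine and 5% calf serum. Tebufenozide 100 nM induced expression; compounds titrated; aggregates quantified by cytometry.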
IMPase cell inh – qHTS Assay for Identifying the Cell-Membrane Permeable IMPase Inhibitors; Inositol monophosphatase 1 (Rattus norvegicus), P97697; CHO-M1 cells, IP1 accumulation, HTRF TR-FRET ratio; inhibition (IP1 accumulation), % at 46.1 µM; 120,000 tested, under 10 active; active = well fitted curve in the direction sought with a large enough effect in the signal ratio, not every such curve was filed as active; inconclusive = small, poorly fitted or top-dose-only effect, or a change in a side signal; inactive = no such curve, though single readings can be large or run the other way; the % refers to the signal ratio;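 note: cells stimulated with carbachol in lithium chloride buffer; plate controls were DMSO basal wells for no effect and reference inhibitor wells for full effect; higher means more IMPase inhibition seen as more IP1 and lower FRET ratio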
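In this qHTS, compounds (final up to 46 uM) act on CHO-M1 cells that are then activated through the M1 receptor with carbachol, in pH 7.4 buffer containing 50 mM LiCl, for 30 min. IP1 accumulation is quantified by the IP-One immunoassay.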
IMPase Li inh – qHTS Assay for Identifying the Cell-Membrane Permeable IMPase Inhibitors: Potentiation with Lithium. AID 1457, 2008. CHO-M1 cells, IP1 TR-FRET (IP-One), carbachol + lithium. Potency, µM (series often up to 59.4 µM), for inactives: top-dose activity, negative = IMPase inhibition, usual class: inhibitors. hit rate 0.35% among 210,000;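 note: IP1 builds up when IMPase is blocked and the TR-FRET signal falls; potency is the fitted concentration of half-maximal effect; plate controls were basal vehicle for no effect and high inhibitor control for full effect; nearly all actives have a fitted effect of over 50% in size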
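Steps: plate 2000 CHO-M1 cells per well and culture 16–30 h; add compound and lithium; incubate 30 min, 37C; add d2-IP1 tracer and Eu cryptate anti-IP1 antibody in lysis buffer; read after 10 min at room temperature.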
ALDH1A1 block – qHTS Assay for Inhibitors of Aldehyde Dehydrogenase 1 (ALDH1A1); Aldehyde dehydrogenase 1A1 (Homo sapiens), P00352; Purified ALDH1A1, NADH fluorescence, propionaldehyde substrate; Potency, µM (top dose mostly 75.3 µM), for inactives: at the highest dose activity, negative = inhibition, actives largely listed as inhibitors; hit rate 7.3% among 220,000; AID 1030, 2008; active = well fitted inhibition curve with a large enough effect, not every such curve was filed as active; inconclusive = small, poorly fitted or top-dose-only effect, or another doubt; inactive = no such curve, though single readings can be large or run the other way;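 note: potency is the fitted concentration of half-maximal effect; plate controls were no enzyme wells and a reference inhibitor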
Target sequence (P00352 whole entry, looked up): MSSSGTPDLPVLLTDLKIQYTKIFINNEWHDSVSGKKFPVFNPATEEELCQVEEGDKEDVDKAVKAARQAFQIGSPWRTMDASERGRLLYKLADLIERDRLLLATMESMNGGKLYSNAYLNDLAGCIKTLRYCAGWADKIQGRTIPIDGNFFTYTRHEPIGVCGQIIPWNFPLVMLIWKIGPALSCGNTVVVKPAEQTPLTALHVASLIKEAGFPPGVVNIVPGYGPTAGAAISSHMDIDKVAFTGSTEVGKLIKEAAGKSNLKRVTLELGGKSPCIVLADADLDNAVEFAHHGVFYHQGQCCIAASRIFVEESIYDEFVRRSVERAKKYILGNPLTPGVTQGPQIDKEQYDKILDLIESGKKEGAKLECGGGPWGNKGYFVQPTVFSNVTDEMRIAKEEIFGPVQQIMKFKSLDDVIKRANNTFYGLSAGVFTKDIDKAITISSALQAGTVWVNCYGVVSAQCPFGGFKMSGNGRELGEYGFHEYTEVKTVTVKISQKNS
HTT cytoprotect – qHTS Multiplex Assay to Identify Dual Action Probes in a Cell Model of Huntington: Cytoprotection (ATP); PC12 HTT-Q103 induced, cytoprotection, ATP luminescence, 40 h; Potency, µM (series often up to 56.4 µM), for inactives: cytoprotection (ATP increase), hits mostly activators; hit rate 0.14% among 230,000; AID 1471, 2008; note: potency is the fitted concentration of half-maximal effect; % of control where 0% means no effect; nearly all actives have a fitted effect of over 45% in size
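PC12 cells with ecdysone-inducible HTT exon 1 Q103-GFP, induced with 100 nM tebufenozide and co-treated with library compounds in a dose series (1536-well, 1500 cells/well). Cytoprotection read as ATP content by ATPlite luminescence.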
* marks the source's active call; other numbers are inactive results; ? = inconclusive; · = no result given; [ ] = another dose, or the depositor's remark. Unless noted, calls come from the whole dose curve; as a rule, active = well fitted curve in the direction sought with a large enough effect; inconclusive = small, poorly fitted or top-dose-only effect, or another doubt; inactive = no such curve, though single readings can be large; an effect the other way counts as inactive or inconclusive.

SMILES | HPGD block | HttQ103 aggreg | IMPase cell inh | IMPase Li inh | ALDH1A1 block | HTT cytoprotect
Cc1cc(C)cc(OCc2nnc(SCC(=O)c3ccccc3)o2)c1 | 28µM* | 20% | -3[1.84 µM] | 22%[38.3 µM] | -11% | -19%[10 µM]
NC(N)=NS(=O)(=O)c1ccc(NC(=S)NC(=O)c2ccc(Br)cc2)cc1 | · | 1% | · | -5% | 10µM* | -61%
O=C(Nc1nnc(C(F)(F)F)s1)c1ccc(N2C(=O)C3C4C=CC(C4)C3C2=O)cc1 (configuration not stated) | 14µM* | -27% | -1 | -11%[38.3 µM] | 1% | -26%
CN(CC(=O)Nc1ccc(OC(F)(F)F)cc1)C1CCCCC1 | · | 1% | · | 8% | -15% | -26%
Nc1c(C(=O)c2ccccc2)sc2snc(SCC(=O)c3ccccc3)c12 | -29% | 7% | 3 | 1%[38.3 µM] | 10µM* | -18%
CCOC(=O)c1cc2occc2n1CC(=O)N1CCCc2ccccc21 | -16% | -5% | 13 | 15%[38.3 µM] | 8.9µM* | -2%[10 µM]
O=[N+]([O-])c1cccc(-c2cnc3ccccc3n2)c1 | · | 2%[9.22 µM] | · | · | · | -1%[10 µM]
CCOC(=O)C1CCN(C2CC(=O)N(c3cccc(Cl)c3)C2=O)CC1 (configuration not stated) | -6% | -14% | 13 | 15%[38.3 µM] | 20µM* | 4%
CCCOc1ccc(C(=O)Nc2cc(-c3nc4cc(C)cc(C)c4o3)ccc2C)cc1 | · | · | 2 | · | · | ·
COC(=O)c1ccccc1NC(=O)c1ccccc1SC | -30% | -13% | -5 | 21% | -4% | -6%[1.9 µM]
CN(C)Cc1ccccc1-c1cc(N(C)Cc2ccco2)ncn1 | · | · | · | -1% | ? | 22%
COc1cc(NC(=O)c2nc3cc(C)c(C)cc3n(C)c2=O)cc(OC)c1OC | · | · | -5 | · | · | ·
O=c1[nH]c(-c2ccncc2)nc2ccccc12 | 7.1µM* | -1% | 0 | 7%[38.3 µM] | 7.9µM* | -12%[10 µM]
CCOc1cc(C(=O)Nc2ccc3c(c2)n(C)c(=O)c(=O)n3C)cc(OCC)c1OCC | · | · | 1 | · | · | ·
CCOc1ccc(C(=O)NCC(c2cccs2)N(C)C)cc1OCC (configuration not stated) | -6% | -2% | 2 | 28% | -9% | 32%[10 µM]
COc1ccc(Nc2nc(C)c(-c3ccccc3)s2)cc1 | 20µM* | ? | 4 | 17% | 25µM* | -8%[10 µM]
Cc1nc(N2CCCCC2)sc1C(=O)c1ccc(Cl)c([N+](=O)[O-])c1 | · | -3% | · | 22% | 7.9µM* | ?
CC1CCCN(C(=S)SCC(=O)c2cc(Br)cc(Br)c2O)C1 (configuration not stated) | · | 12%[9.22 µM] | · | 14% | 25µM* | 44%[10 µM]
COC(=O)N1C2CC3(C)C=C(C)OC1(C)C3c1ccccc12 (configuration not stated) | -8% | · | · | 10% | 2%[13.5 µM] | 9%[10 µM]
Cn1cccc1C(=O)N1CCC2(CCN(Cc3nccs3)CC2)CC1 | -13% | · | · | 23% | -7% | 8%
O=S(=O)(c1ccccc1)N1CCC2(CCCN(c3ccncc3)C2)CC1 | -1% | · | · | 24% | -1% | -28%
CCCCc1ccc(NC=C2C(=O)OC3(CCCCC3)OC2=O)cc1 | -7% | ? | 3 | 26%[38.3 µM] | ? | -21%
